Screens deposited in PubChem BioAssay by National Center for Advancing Translational Sciences (NCATS).
HP1b chromo inh: HP1-beta chromodomain-methylated histone interaction inhibition | P83916 | AlphaScreen HP1-beta / biotin-H3K9me3 peptide binding | Potency, µM (doses to about 114 µM), for inactives: at the top dose activity change, negative = inhibition, actives largely listed as inhibitors | 390,000 compounds, 0.56% hits; also: potency is read from the fitted curve at half-maximal effect; nearly all actives have a fitted effect of over 70% in size
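HP1-beta protein (50 nM final) preincubated 30 min at room temperature with biotinylated H3(1-18)K9me3 peptide (50 nM) in PBS pH 7.4, 0.01% Tween-20, then compound added for 30 min. AlphaScreen streptavidin donor/nickel chelate acceptor beads (10 ug/mL final), 30 min dark, luminescence read.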
BAZ2B block: BAZ2B (human) inhibition; Q9UIF8; AlphaScreen BAZ2B-H3K14Ac peptide displacement; Potency, µM (titrated, usually from 114 µM), for the others: top-dose activity change, negative = inhibition, usual class: inhibitors; AID 504333; 360,000 compounds, 4.4% hits; also: potency is read from the fitted curve at half-maximal effect; % is scaled to controls: 0 for no effect and ±100 for the full control effect; nearly all actives have a fitted effect of over 60% in size
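Multi-concentration screen (max 110 uM) measuring displacement of acetylated histone H3 peptide from BAZ2B by AlphaScreen, using 50 nM protein, 50 nM peptide and 10 ug/mL streptavidin donor plus Ni-chelate acceptor beads.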
Six1-Eya2 blk: inhibitors of human Six1/Eya2 interaction. activity change, % (concentration not given with the values). AlphaScreen GST-Six1/His-Eya2 binding, biochemical; hits give low values. AID 651725. 360,000 compounds, 0.56% hits; in the data active = activity change below about -65%; inconclusive = mostly about -30% to -63%; also: % is scaled to controls: 0 for no effect and ±100 for the full control effect
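Compounds are tested against tagged Six1 and Eya2 proteins bridged by glutathione donor and nickel acceptor beads; after a one-hour incubation at 37 °C without light, AlphaScreen emission is recorded.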
CtBP-E1A inh: inhibitors of CtBP/E1A interaction. 340,000 compounds, 0.49% hits. AlphaScreen GST-E1A/His-CtBP binding, 1536-well; hits give low values. AID 651724. activity change, % (test concentration not listed); in the data active = activity change below about -65%; inconclusive = mostly about -30% to -63%; also: % is scaled to controls: 0 for no effect and ±100 for the full control effect
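In 5 uL wells, 23 nL compound meets equimolar GST-E1A and His-CtBP (5X stock 125 nM each) for 2 h, 37 °C. Beads (5X, 50 ug/mL) then 1 h, 37 °C, dark.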
G9a inh: blocks human histone lysine methyltransferase G9a; Q96KQ7; G9a H3K9 monomethylation, AlphaScreen, 2 h; Potency, µM (titrated, usually from 102 µM), without a hit: at the highest dose activity, negative = inhibition, actives largely listed as inhibitors; 350,000 compounds, 8.8% hits; also: potency is read from the fitted curve at half-maximal effect; % is scaled to controls: 0 for no effect and ±100 for the full control effect; nearly all actives have a fitted effect of over 75% in size
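Methyltransferase reactions run at room temperature for 2 h (20 nM enzyme, 500 nM biotin-H3K9 peptide, 20 uM SAM) after a 15 min compound preincubation; product detected by AlphaScreen beads and anti-H3K9me1 antibody.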
JMJD2A Tudor inh: blocks the human JMJD2A Tudor domain | Potency, µM (top dose mostly 114 µM), for the others: at the highest dose activity change, negative = inhibition, usual class: inhibitors | O75164 | AlphaScreen JMJD2A-Tudor / H3K4me3 peptide binding | 390,000 compounds, 4.4% hits; also: potency is read from the fitted curve at half-maximal effect; % is scaled to controls: 0 for no effect and ±100 for the full control effect; nearly all actives have a fitted effect of over 50% in size
* = called active by the depositor; u = inconclusive; x = no result shown; ! = a repeat was not active; [ ] = another dose, or the depositor's remark. An excerpt weighted towards active compounds, which were near 10% of everything screened. Unless noted, calls follow the shape of the dose curve; as a rule, active = well fitted inhibition curve with a large enough effect; inconclusive = small, poorly fitted or top-dose-only effect; inactive = no such curve, though single readings can be large or run the other way.

SMILES | HP1b chromo inh | BAZ2B block | Six1-Eya2 blk | CtBP-E1A inh | G9a inh | JMJD2A Tudor inh
COc1ccc(-c2nc3ccccc3o2)cc1NC(=O)c1cc(Br)ccc1OC | -2% | -2% | x | x | -28%[59 µM] | -33%
CCOC(=O)c1cccc(NC(=O)CSc2ncc3c(n2)-c2ccc(Cl)cc2N(Cc2ccccc2)S3(=O)=O)c1 | -5% | -9% | x | x | u | -13%
O=C(NCc1ccco1)c1ccc(CS(=O)Cc2cccc(Cl)c2)o1 (stereo not drawn) | 33% | -22% | -1 | -1 | 10% | -2%
CN(C)c1ccc(CNC(=O)CCCN2C(=O)c3cccnc3Oc3ccc(Cl)cc32)cc1 | 8% | u | x | x | 11µM* | u
O=S1(=O)N[C@H](Cc2ccccc2)COc2cccc(N3CCC[C@H]3CO)c21 | x | x | -2 | 0 | x | x
O=C(CCS(=O)(=O)c1ccc(Br)cc1)Nc1cc(F)ccc1F | 32µM* | 45µM* | -3 | 4 | 50µM* | -19%[57.1 µM]
CC[n+]1c(/C=C/C=C/N(C(C)=O)c2ccccc2)sc2ccccc21 | -30% | 28µM* | 0 | 4 | 29%[0.501 µM] | 79µM*
Cc1ccc(SCC(=O)Nc2ccc(S(=O)(=O)Nc3ncccn3)cc2)cc1 | 19% | -17% | 5 | x | 45µM* | -22%
CC(C)(C)OC(=O)N1CCC(C(=O)Nc2ccc3c(c2)CCC3)CC1 | 23% | 9% | -1 | -24 | -8%[2.33 µM] | 4%
COc1ccc(C2=Nn3c(nnc3-c3cc(OC)cc(OC)c3)SC2)cc1 | x | x | x | x | x | -23%
CCN(CC)c1ccc(NC(=O)Nc2ccccc2C(F)(F)F)cc1 | 6% | -36% | 0 | 0 | x | -24%
Fc1ccccc1Sc1ccccc1CNC1=NCCN1 | u | -10% | 9 | -1 | 7.1µM* | u
COc1cc(Cl)c(C)cc1NC(=O)c1cc(S(=O)(=O)N(C)C)ccc1N1CCCC1 | -9% | -8% | 6 | 6 | -11%[59 µM] | -18%
N#Cc1c(-c2ccccc2)cc(-c2ccccc2)nc1SCC(=O)Nc1ccc(Cl)cc1 | 43% | 12% | x | x | u | 7%
COc1ccccc1-n1c(=S)[nH]c2c(sc(=S)n2-c2ccccc2C)c1=O | u | -24% | -30 | -6 | u | 79µM*
Cc1cc(NC(=O)c2ccc(C#N)cc2)n(-c2ccccn2)n1 | 26% | -8% | 1 | -9 | 45µM* | -17%
COc1cc(/C=N\Nc2nc(-c3ccc(C)cc3)c(NC(C)=O)s2)ccc1O | 28µM* | 40µM* | -8 | u | -120%[59 µM] | -27%[11.4 µM]
O=C1CNC(=O)/C1=C\N1CCCCC1 | 33% | 2% | 0 | 4 | u | -9%
CCCc1nc2ccccc2n2c(-c3ccccc3)c3c(=O)n(C)c(=O)n(C)c3c12 | 123% | 18% | x | x | 14%[59 µM] | 19%
COc1ccc(S(=O)(=O)NCC2CCCN(Cc3cn(C)nc3C)C2)cc1 (stereo not drawn) | 11% | 20% | 4 | 1 | 24% | -22%
Cc1ccc(C(=O)OCC(=O)Nc2ccccc2)cc1NC(=O)c1ccco1 | 15% | x | 7 | -4 | 8%[59 µM] | 5%
Cc1ccc(O)c(N=Nc2ccc(S(=O)(=O)N3CCCC3)cc2)c1 | -4% | 4µM* | 14 | 5 | 8.9µM* | u
O=C(NCc1ccccc1)c1cccc(NC(=O)c2ccco2)c1 | 3% | 8% | -2 | -5 | -23% | -16%
CC(=O)NC(c1ccc(N(C)C)cc1)c1cc(Cl)c2cccnc2c1O (stereo not drawn) | x | x | -81* | u | x | x
O=c1c(-c2ccco2)nc2ccccc2n1C(c1ccccc1)c1nc2ccccc2[nH]1 (stereo not drawn) | x | x | -3 | 6 | x | x
SMILES | HP1b chromo inh | BAZ2B block | Six1-Eya2 blk | CtBP-E1A inh | G9a inh | JMJD2A Tudor inh
CCN(CC)c1ccc(C(=O)NNC(=O)CCl)cc1 | 29% | u | 2 | -18 | -7%[59 µM] | -22%
COc1ccc(NC(=O)CN2CCc3ccccc3C2)cc1 | u | x | 16 | x | x | 22µM*
Cc1nn(C2CCS(=O)(=O)C2)c(C)c1C=O (stereo not drawn) | -13% | 9% | 17 | 11 | 1% | 13µM*
CCOC(=O)/C(C#N)=C/c1c(N2CCN(c3ccc(OC)cc3)CC2)nc2c(C)cccn2c1=O | u | 8.9µM* | -10 | -14 | 8.9µM* | u
CC(=O)Nc1ccc2nc(SCc3ccccc3)sc2c1 | 32% | -18% | x | x | 2%[59 µM] | -16%
CC(C)CCNC(=O)c1ccc(Cl)c(NC(=O)Cc2ccccc2)c1 | x | 4% | x | x | 4%[59 µM] | x
CC(C)CN1CN(S(=O)(=O)c2cccs2)c2nc3ccccc3nc21 | x | -25% | x | x | 45µM* | x
COc1ccc(Cc2noc(CN3CCCN(C4Cc5ccccc5C4)CC3)n2)cc1OC | 33% | u | 3 | -4 | 40µM* | -17%
O=C(O)CSc1nnc(NC(=O)CN2CCOCC2)s1 | 19% | -31% | 2 | 1 | u | 4%
CCn1c(SCC(=O)NCCc2ccccc2)nnc1-c1ccco1 | 31% | -3% | -1 | 2 | 40µM* | 7%
COC(=O)c1ccc(NC(=O)CSc2n[nH]c(-c3ccncc3)n2)cc1 | 46% | 0% | 0 | 0 | 35µM* | 3%
Cc1ccc(S(=O)(=O)N(CC(=O)N2CCc3ccccc3C2)c2ccc(C)c(C)c2)cc1 | 28% | -15% | x | x | -20%[59 µM] | -22%
NCCNc1ccc(C(=O)N2c3ccccc3Sc3ccccc32)cc1[N+](=O)[O-] | -29% | 40µM* | -18 | -1 | u | u
O=C(CCn1ccc2ccccc21)Nc1ccc(N2CCOCC2)cc1 | -10% | -9% | -9 | -19 | 50µM* | -27%[57.1 µM]
COc1ccc(N2CCN(C(=O)CSc3nnc(NC(=O)C4CCC4)s3)CC2)cc1 | 19% | -2% | 2 | -12 | -6%[0.501 µM] | 2%
CCOC(=O)c1ccc(NC(=O)c2cc3c([nH]c2=O)CC(c2ccccc2)CC3=O)cc1 (stereo not drawn) | 30% | -2% | x | x | 2%[12.7 µM] | 5%
Brc1cc2c(cc1/C=N/Nc1nc(N3CCCC3)nc(N3CCOCC3)n1)OCO2 | 7% | -9% | -17 | -6 | 16µM* | -27%
CCOc1cc(-c2nc(-c3ccccc3)c(-c3cc([N+](=O)[O-])ccc3C)[nH]2)ccc1O | -30% | u | -26 | -16 | 14µM* | u
CCn1c(O)c(/C=N/n2cnnc2)sc1=S | -21% | u | 0 | -10 | 18µM* | 56µM*
